Reference: the supplement of paper PMC6411743
± gives the standard deviation of the averaged measurements. About 5,400 targets were measured; listed, in parts, are those with the largest changes and a random draw of the rest.

Compound: Nc1nc2c(ncn2[C@@H]2O[C@H](COP(=O)(O)OP(=O)(O)OP(=O)(O)O)[C@@H](O)[C@H]2O)c(=O)[nH]1 [guanosine triphosphate]
Assay: NP40-soluble protein abundance relative to vehicle (solubility fold change) (ratio); higher = more soluble protein in presence of GTP
Procedure: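 Solubility proteome profiling in Jurkat crude lysate. Lysate was treated with Mg-GTP (0.1-10 mM) for 10 min at room temperature and 3 min at 37 °C, then solubilised with 0.8% NP40 and benzonase, followed by ultracentrifugation. Proteins were quantified by TMT10 LC-MS/MS; the value is the NP40-soluble abundance relative to the NP40-processed vehicle, from 3 independent experiments.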

UniProt O00764, sequence (O00764 whole entry, one chain of several): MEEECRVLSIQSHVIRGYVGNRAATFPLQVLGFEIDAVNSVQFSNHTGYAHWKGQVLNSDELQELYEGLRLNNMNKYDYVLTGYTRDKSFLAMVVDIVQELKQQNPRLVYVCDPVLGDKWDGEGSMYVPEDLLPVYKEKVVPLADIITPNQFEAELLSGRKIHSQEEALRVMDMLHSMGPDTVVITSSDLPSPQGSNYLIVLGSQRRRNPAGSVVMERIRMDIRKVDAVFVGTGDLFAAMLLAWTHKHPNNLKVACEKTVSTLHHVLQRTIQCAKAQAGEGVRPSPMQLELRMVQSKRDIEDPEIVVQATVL
UniProt Q6NVY1, sequence (Q6NVY1 whole entry, one chain of several): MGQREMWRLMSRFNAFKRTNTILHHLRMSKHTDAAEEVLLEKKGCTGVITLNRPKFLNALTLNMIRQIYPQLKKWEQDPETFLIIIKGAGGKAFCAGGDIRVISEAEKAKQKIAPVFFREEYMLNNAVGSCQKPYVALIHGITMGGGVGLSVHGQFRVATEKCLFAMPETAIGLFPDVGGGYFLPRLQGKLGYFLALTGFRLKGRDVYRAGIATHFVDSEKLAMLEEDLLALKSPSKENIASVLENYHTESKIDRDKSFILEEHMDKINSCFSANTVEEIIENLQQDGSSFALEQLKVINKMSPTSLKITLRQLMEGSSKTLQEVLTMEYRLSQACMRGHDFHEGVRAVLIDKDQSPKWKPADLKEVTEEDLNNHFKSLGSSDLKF
UniProt Q9NTI5, sequence (Q9NTI5 whole entry, one chain of several): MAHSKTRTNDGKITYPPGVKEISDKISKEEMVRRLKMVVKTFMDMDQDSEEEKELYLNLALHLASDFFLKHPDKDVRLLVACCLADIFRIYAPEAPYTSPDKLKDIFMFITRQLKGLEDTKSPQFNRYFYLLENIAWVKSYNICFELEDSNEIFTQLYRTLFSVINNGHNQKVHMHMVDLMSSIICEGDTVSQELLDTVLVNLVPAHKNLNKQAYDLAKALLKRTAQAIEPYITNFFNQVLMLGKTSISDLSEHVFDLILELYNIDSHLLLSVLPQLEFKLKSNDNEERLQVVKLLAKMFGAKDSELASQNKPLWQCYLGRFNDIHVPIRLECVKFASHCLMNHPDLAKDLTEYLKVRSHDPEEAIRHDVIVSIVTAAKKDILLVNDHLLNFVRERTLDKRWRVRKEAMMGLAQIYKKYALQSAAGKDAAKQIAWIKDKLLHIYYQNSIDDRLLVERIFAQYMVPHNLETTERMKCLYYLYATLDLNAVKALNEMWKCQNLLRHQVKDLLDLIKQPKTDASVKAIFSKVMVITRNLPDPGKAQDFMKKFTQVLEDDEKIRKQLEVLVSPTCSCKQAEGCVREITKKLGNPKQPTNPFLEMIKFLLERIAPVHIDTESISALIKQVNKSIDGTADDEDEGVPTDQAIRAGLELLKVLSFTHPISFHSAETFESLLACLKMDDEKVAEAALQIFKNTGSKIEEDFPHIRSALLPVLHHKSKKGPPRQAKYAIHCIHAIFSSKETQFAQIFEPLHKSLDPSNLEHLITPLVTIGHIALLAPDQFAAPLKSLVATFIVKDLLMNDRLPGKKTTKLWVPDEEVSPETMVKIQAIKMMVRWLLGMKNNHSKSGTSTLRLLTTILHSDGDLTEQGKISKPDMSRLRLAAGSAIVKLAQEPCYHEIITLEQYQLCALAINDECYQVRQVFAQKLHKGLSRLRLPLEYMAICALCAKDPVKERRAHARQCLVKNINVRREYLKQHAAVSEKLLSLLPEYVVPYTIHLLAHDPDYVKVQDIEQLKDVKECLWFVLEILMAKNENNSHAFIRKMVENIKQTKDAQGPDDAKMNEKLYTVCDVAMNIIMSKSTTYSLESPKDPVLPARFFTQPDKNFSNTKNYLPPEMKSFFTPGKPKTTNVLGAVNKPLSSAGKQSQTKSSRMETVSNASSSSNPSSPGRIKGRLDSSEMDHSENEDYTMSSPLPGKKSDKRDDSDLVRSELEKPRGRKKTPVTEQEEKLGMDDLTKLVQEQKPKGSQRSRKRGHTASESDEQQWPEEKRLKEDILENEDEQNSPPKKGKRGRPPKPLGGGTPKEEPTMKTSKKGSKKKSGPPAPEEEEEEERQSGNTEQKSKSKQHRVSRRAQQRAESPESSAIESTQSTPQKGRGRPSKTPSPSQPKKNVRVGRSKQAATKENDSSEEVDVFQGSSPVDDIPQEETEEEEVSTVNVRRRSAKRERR
UniProt Q8TEU7, sequence (Q8TEU7 whole entry, looked up, other chains not shown): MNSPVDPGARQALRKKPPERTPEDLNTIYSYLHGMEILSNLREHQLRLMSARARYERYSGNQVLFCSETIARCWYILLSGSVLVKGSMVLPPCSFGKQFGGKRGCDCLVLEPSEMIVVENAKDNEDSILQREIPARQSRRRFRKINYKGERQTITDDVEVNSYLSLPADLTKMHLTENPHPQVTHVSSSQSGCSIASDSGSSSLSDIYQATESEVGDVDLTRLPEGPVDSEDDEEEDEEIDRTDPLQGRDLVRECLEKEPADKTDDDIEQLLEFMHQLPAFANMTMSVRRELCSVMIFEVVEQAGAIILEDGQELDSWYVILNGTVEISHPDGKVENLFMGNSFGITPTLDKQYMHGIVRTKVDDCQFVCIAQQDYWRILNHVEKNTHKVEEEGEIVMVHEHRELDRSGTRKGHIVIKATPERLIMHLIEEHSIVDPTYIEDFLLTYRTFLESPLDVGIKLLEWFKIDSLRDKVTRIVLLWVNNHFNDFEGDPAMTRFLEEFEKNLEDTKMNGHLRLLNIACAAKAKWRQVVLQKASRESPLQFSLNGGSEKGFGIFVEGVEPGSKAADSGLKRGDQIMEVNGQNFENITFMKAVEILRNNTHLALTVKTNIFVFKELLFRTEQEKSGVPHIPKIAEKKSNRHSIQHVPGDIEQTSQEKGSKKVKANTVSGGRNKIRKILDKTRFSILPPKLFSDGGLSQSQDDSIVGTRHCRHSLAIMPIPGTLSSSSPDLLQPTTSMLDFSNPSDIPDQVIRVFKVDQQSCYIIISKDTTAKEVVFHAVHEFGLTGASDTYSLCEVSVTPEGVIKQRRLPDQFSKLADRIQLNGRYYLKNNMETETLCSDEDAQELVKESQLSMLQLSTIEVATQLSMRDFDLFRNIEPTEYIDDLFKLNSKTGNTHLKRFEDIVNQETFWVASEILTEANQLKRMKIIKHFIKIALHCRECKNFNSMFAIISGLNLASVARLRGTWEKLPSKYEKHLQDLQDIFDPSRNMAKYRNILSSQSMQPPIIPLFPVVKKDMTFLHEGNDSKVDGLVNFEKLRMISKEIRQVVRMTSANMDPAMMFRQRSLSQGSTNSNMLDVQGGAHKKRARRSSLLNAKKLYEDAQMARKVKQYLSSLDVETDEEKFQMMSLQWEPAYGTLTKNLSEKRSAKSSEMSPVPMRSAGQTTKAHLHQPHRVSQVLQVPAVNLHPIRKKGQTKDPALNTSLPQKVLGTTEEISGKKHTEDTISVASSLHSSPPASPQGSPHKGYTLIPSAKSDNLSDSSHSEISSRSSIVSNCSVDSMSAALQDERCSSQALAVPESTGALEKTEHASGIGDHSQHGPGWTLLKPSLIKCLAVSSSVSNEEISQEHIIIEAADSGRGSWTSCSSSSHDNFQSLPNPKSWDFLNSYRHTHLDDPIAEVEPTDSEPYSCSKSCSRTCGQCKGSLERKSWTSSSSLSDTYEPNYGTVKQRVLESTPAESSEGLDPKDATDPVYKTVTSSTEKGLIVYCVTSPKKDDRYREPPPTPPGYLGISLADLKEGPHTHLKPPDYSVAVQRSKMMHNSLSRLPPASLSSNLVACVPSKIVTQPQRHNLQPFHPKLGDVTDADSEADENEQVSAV

Target	NP40-soluble protein abundance (concentration: 0.1mM)	NP40-soluble protein abundance (concentration: 0.5mM)	NP40-soluble protein abundance (concentration: 1mM)	NP40-soluble protein abundance (concentration: 2mM)	NP40-soluble protein abundance (concentration: 4mM)	NP40-soluble protein abundance (concentration: 6mM)	NP40-soluble protein abundance (concentration: 8mM)	NP40-soluble protein abundance (concentration: 10mM)
E9PCH4|Q8TEU7|Q8TEU7-4 (UniProt Q8TEU7+E9PCH4)	0.967 ± 0.021	0.9825 ± 0.0063	0.968 ± 0.023	0.96 ± 0.02	0.981 ± 0.016	0.969 ± 0.038	1.0058 ± 0.00029	0.9592 ± 0.0034
A6NFX8|Q9UKK9 (UniProt Q9UKK9)	1.05 ± 0.036	1.04 ± 0.07	0.987 ± 0.036	0.994 ± 0.079	0.968 ± 0.046	0.942 ± 0.052	0.93 ± 0.018	0.93 ± 0.01
A0A087WXI1|Q6NVY1 (UniProt Q6NVY1)	0.948 ± 0.045	0.945 ± 0.042	0.909 ± 0.082	0.875 ± 0.083	0.863 ± 0.087	0.867 ± 0.092	0.861 ± 0.096	0.841 ± 0.096
F2Z2Y4|O00764|O00764-2 (UniProt O00764)	1 ± 0.072	1.01 ± 0.09	0.942 ± 0.055	0.918 ± 0.095	0.905 ± 0.071	0.91 ± 0.08	0.88 ± 0.063	0.868 ± 0.086
A9IYQ1|Q9NTI5|Q9NTI5-2 (UniProt Q9NTI5)	1.01 ± 0.015	1.03 ± 0.024	1.01 ± 0.015	0.995 ± 0.036	1.01 ± 0.035	1.01 ± 0.052	1.02 ± 0.08	0.992 ± 0.041
